The panel holds about 83,000 compounds, 20% with a hit somewhere; the sample as a whole holds those more often.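 A percent growth of 40 corresponds to 60% growth inhibition; 0 means no net growth; -100 means all cells died. Active threshold: below 10.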 Values without a mark were called inactive. The source made the active and inactive calls.

Common to all, as to test: NCI-60 one-dose screen, 48 h (100 = growth as untreated, 0 = no growth, -100 = all killed)
What all share (conditions): 10 µM unless noted

Test [1] deals with NCI-H23 lung.
The test system of test [2] is NCI-H226 lung.
Test [3] has as its system NCI-H322M lung.
Test [4] relates to HOP-62 NSCLC.
Test [5] has as its system NCI-H460 lung.
Test [6] concerns HOP-92 NSCLC.
The subject of test [7] is NCI-H522 lung.
The subject of test [8] is A549/ATCC NSCLC.
Test [9] relates to 786-0 renal.
For test [10], the system named is COLO 205 colon.
Test [11] concerns DU-145 prostate.
Test [12] deals with K-562 leukemia.
Test [13] deals with MALME-3M melanoma.
Test [14] concerns MDA-MB-231 breast.
For test [15], the system named is RXF 393 renal.
For test [16], the system named is SF-268 CNS.
Test [17] deals with SF-295 CNS.
Test [18] has as its system SF-539 CNS.
In test [19] the test system is UACC-257 melanoma.
In test [20] the test system is M14 melanoma.

As for `O=C(Nc1ccccc1CNc1nc(Nc2ccc(OCCN3CCCC3)cc2)ncc1Cl)NC1CCCCC1`, the growth in test [1] is 87.2%; in test [2], 97%; in [3] it was 109%; in test [4] it was 83.3%; in [5], 89.8%; in test [6] it was 65.5%. The growth in test [7] was 113%; in [8], 85.4%; in test [9] it was -25.2% (active); in test [10], 89.3%; in test [11], 82.8%; in test [12], 6.79% (active). Besides, the growth was 67.7% in test [13]; 69.7% in test [14]; 56.8% in test [15]; 73.1% in [16]; 82% in [17]; 84.3% in test [18]. The growth in test [19] is 78.3%; in test [20], 31.1%.
In the case of `NC(=O)[C@@H]1Cc2ccccc2CN1C(=O)c1ccc2c(c1)Cc1ccccc1-2`, the growth in test [1] is 89.4%; in test [2], 83.2%; in test [3], 103%; in [4], 108%; in [5] it was 91.5%; in test [6] it was 92.9%. The growth is 66.9% in [7]; 64.9% in test [8]; 97.8% in test [9]; 105% in test [10]; 86% in test [11]; 58.9% in [12]. Moreover, the growth was 87.3% in test [13]; 98.4% in test [14]; 91.9% in test [15]; 87.3% in [16]; 79.8% in test [17]; 97.6% in test [18]. For the same compound, the growth in [19] is 94.9%; in test [20] it was 87.4%.
As to `Cc1ccc(Nc2oc(-c3ccccc3)nc2[P+](c2ccccc2)(c2ccccc2)c2ccccc2)cc1`, the growth in test [1] is -51.8% (active); in [2], -13.8% (active); in test [3] it was -21.6% (active); in test [4], -51.1% (active); in test [5], -81.7% (active); in test [6], -44.8% (active). Further, the growth in [7] was -57.4% (active); in test [8], -25% (active); in test [9] it was -77.5% (active); in test [10], -34.7% (active); in [11] it was -19.4% (active); in [12] it was 0.645% (active). The growth was -61.6% (active) in test [13]; -83.5% (active) in test [14]; -69.1% (active) in test [15]; 10.6% in [16]; -85.5% (active) in [17]; -60.7% (active) in [18]. Besides, the results for the growth in test [19] and in test [20] were -42.5% (active) and -76.2% (active), respectively.
`CCOC(=O)c1c(NC(=S)Nc2ccc([N+](=O)[O-])cc2)sc2c1CCCCC2`: the growth in test [1] is 69.4%; in [2], 70.8%; in test [3], 83.5%; in test [4], 102%; in [5] it was 69.7%; in test [6], 0.0405% (active). For the same compound, the growth is 58.7% in test [7]; 84.4% in test [8]; 92.9% in test [9]; 105% in test [10]; 89.8% in test [11]; 81.1% in [12]. For the same compound, the growth is 72.7% in test [13]; 79.7% in [14]; 85.6% in test [15]; 89% in test [16]; 87.2% in [17]; 92% in test [18]. The figures for the growth in test [19] and in [20] were 70.4% and 93.7%, respectively.
As for `O=C(COc1ccc(/C=C2\Oc3ccccc3C2=O)cc1)Nc1nccs1`, the growth is 87.6% in test [1]; 89.8% in [2]; 89.3% in test [3]; 86.8% in test [4]; 107% in test [5]; 34.3% in [6]. The growth in [7] is -30.2% (active); in test [8], 97.5%; in test [9], 88.1%; in test [10] it was 107%; in [11] it was 109%; in [12] it was 70.1%. Moreover, the growth in test [13] is 98.1%; in [14], 76.6%; in test [15], 95.5%; in test [16], 75.1%; in test [17] it was 116%; in [18], 99.9%. Further, the growth in [19] is 113%; in test [20], 105%.
Regarding `O=C(/C=C/c1ccc([N+](=O)[O-])cc1)c1cccc(Nc2nc(Nc3ccccc3)nc(Nc3ccccc3)n2)c1`, the growth was 60.9% in [1]; 82.6% in [2]; 75.9% in test [3]; 69.2% in [4]; 81.1% in test [5]; -2.76% (active) in test [6]. The growth was 78.7% in test [7]; 72.7% in [8]; 70.5% in [9]; 65.1% in test [10]; 77.3% in test [11]; 60.8% in test [12]. For the same compound, the growth in test [13] was 87.5%; in [14], 70.9%; in test [15], -39.7% (active); in [16], 85.5%; in test [17], 79.7%; in test [18], 74.7%. In addition, the growth in test [19] was 98.7%; in test [20], 74.5%.
Turning to `CN(C)c1ccc(Cc2cc(-c3ccccc3)nn(C/C(=N/O)c3ccccc3)c2=O)cc1`, the growth is 57.4% in test [1]; 60.5% in test [2]; 80.4% in [3]; 75.1% in test [4]; 42.6% in [5]; 55.9% in [6]. For the same compound, the growth in test [7] is 41.2%; in test [8], 30.2%; in test [9], 75.4%; in test [10], 58.4%; in test [11], 91.8%; in test [12], 29.5%. In addition, the growth in [13] is 66.2%; in test [14], 54%; in test [15] it was 61.4%; in [16], 55.8%; in test [17] it was 45.5%; in test [18], 84.3%. Further, the growth in [19] was 62.8%; in test [20], 57%.
As for `CC(C)n1cc(C2=C(c3cccc4ccccc34)C(=O)NC2=O)c2cc(Br)ccc21`, the growth in test [1] is 49%; in [2], 37.8%; in test [3] it was 87.5%; in [4], 78.5%; in test [5] it was 67.5%; in [6] it was 158%. The growth in test [7] was 79.9%; in test [8] it was 60.5%; in test [9], 54.9%; in test [10], 62.2%; in test [11] it was 71%; in [12] it was 34.8%. Moreover, the growth in test [13] was 122%; in test [14] it was 91.2%; in test [15] it was 24.4%; in [16], 67.5%; in test [17], 63.9%; in [18] it was 60.9%. Besides, the growth in test [19] is 111%; in test [20] it was 76.1%.

(Values after PubChem BioAssay (NCI).)
